Source: PubChem BioAssay (NCATS)
Where “and” joins values, the source holds several entries; their conditions need not be identical. Identical values can stand only once. Inconclusive results are not listed. A call without a number means that no potency is given here. Values without a mark were called inactive. Calls of active or inactive are those of the source. Calls come from the whole dose curve; as a rule, active = well fitted inhibition curve with a large enough effect; inconclusive = small, poorly fitted or top-dose-only effect; inactive = flat fitted curve, though single readings scatter.

Key:
CRL-7250 = normal cell line; test: Cytotoxic Profiling of Annotated Libraries Using Quantitative High-Throughput Screening (AID 1296008); details: Five cell lines viability, CellTiter-Glo ATP luminescence, 48-72 h; max response: stronger effect = lower value
Procedure, shortened: (§1)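 Cells exposed to compounds for 48 or 72 hr at 37 degrees Celsius. Viability read as ATP-coupled luminescence with CellTiter-Glo after 10 min at room temperature.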

HaCat [1] = test: as above; details: Five cell lines viability, CellTiter-Glo ATP luminescence, 48-72 h; max response: stronger effect = lower value
Procedure, shortened: as §1

NIH3T3 = test: as above; details: Five cell lines viability, CellTiter-Glo ATP luminescence, 48-72 h; max response: stronger effect = lower value
Procedure, shortened: as §1

HACAT [2] = test: qHTS assay to identify novel small-molecules to repurpose for Merkel cell carcinoma treatment (AID 1296009); details: MCC and control cell lines, CellTiter-Glo viability, 72 h; at 44.8 µM (top of the series) unless noted
Procedure, shortened: (§2)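 CellTiter-Glo luminescence after 72 hr compound exposure at 37 degree celsius gave cell viability. Libraries NPC and MIPE were run as 8- and 11-point dose responses; RLUs normalized to DMSO (negative) and no-cell (cytotoxicity) controls.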

MCC-13 = test: as above; details: MCC and control cell lines, CellTiter-Glo viability, 72 h; series mostly up to 46 µM
Procedure, shortened: as §2

MCC-26 = test: as above; details: MCC and control cell lines, CellTiter-Glo viability, 72 h; series mostly up to 46 µM
Procedure, shortened: as §2

KB-3-1 = test: Cytotoxic Profiling of Annotated Libraries Using Quantitative High-Throughput Screening (AID 1296008); details: Five cell lines viability, CellTiter-Glo ATP luminescence, 48-72 h; max response: stronger effect = lower value
Procedure, shortened: as §1

HEK293 = test: as above; details: Five cell lines viability, CellTiter-Glo ATP luminescence, 48-72 h; max response: stronger effect = lower value
Procedure, shortened: as §1
Note: nearly all actives have a fitted effect of over 60% in size.
Potency is the fitted concentration of half-maximal effect.

CCC(=C(CC)c1ccc(O)cc1)c1ccc(O)cc1
max response (CRL-7250): 2.3%
outcome (HaCat [1]): inactive
max response (NIH3T3): -12.1%
outcome (HACAT [2]): inactive
Potency (MCC-13): inactive
Potency (MCC-26): inactive

CCCCC(C)(C)[C@H](O)C=C[C@H]1[C@H](O)CC(=O)[C@H]1CC=CCCCC(=O)O
max response (CRL-7250): -10.4%
outcome (HaCat [1]): inactive
outcome (KB-3-1): inactive
outcome (HACAT [2]): inactive
Potency (MCC-13): inactive
Potency (MCC-26): inactive

CC(C)(C)c1[nH]cnc1C=c1[nH]c(=O)c(=Cc2ccccc2)[nH]c1=O
Potency (CRL-7250): 0.0038 µM (active)
Potency (KB-3-1): 2.41e-05 µM (active)
max response (NIH3T3): -78.6%
Potency (MCC-13): 0.0076 µM (active)

CC(C)N(CCCNC(=O)Nc1ccc(C(C)(C)C)cc1)C[C@H]1O[C@@H](n2cc(Br)c3c(N)ncnc32)[C@H](O)[C@H]1O
Potency (HEK293): 18.7 µM (active)
max response (HaCat [1]): -6.68%
Potency (KB-3-1): 26.4 µM (active)
Potency (MCC-13): inactive
Potency (MCC-26): inactive

O=C(Nc1cccc(Cl)c1)Nc1ncc(CCNc2ncnc3ccsc23)s1
Potency (HEK293): 16.6 µM (active)
Potency (HaCat [1]): 2.09 µM (active)
Potency (MCC-26): inactive

C#CCN(C)CC1=Cc2ccccc2Oc2ccccc21
max response (CRL-7250): -16.4%
max response (KB-3-1): -4.88%
max response (NIH3T3): -28.1%
Potency (MCC-13): inactive
Potency (MCC-26): inactive

NC(=O)c1nnn(Cc2cc(Cl)c(C(=O)c3ccc(Cl)cc3)c(Cl)c2)c1N
Potency (HEK293): 20.9 µM (active)
max response (HaCat [1]): -5.54%
max response (KB-3-1): -25.7%
Potency (MCC-13): inactive
Potency (MCC-26): inactive

Cc1csc(-c2nnc(Nc3ccc(Oc4ncccc4-c4ccnc(N)n4)cc3)c3ccccc23)c1
max response (CRL-7250): -3.89% and -3.06%
Potency (HaCat [1]): 0.148 µM (active)
Potency (MCC-26): inactive

O=C(Nc1ccc(OC(F)(F)F)cc1)c1sccc1NCc1ccnc2ccccc12
Potency (HEK293): 8.33 µM (active) and 20.6 µM (active)
outcome (HaCat [1]): inactive
outcome (HACAT [2]): inactive
Potency (MCC-13): inactive
Potency (MCC-26): inactive
